GAA glycogen: alters human alpha-glucosidase cleavage of glycogen. P10253. recombinant GAA, glycogen substrate, Amplex Red glucose oxidase fluorescence. Potency, µM (doses to about 76.4 µM), for the others: top-dose activity change, negative = inhibition, hits mostly inhibitors. hit rate 0.38% among 300,000. AID 2100;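 note: potency is the fitted concentration of half-maximal effect; 0% = full enzyme reaction and -100% = no-enzyme basal signal; the screen sought inhibitors and activators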
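Recombinant enzyme (4 nM final) with compounds titrated up to 77 uM and bovine liver glycogen (30 ug) in citrate pH 5.0, 0.01% Tween-20, 37 C 40 min. Released glucose detected by Amplex Red/glucose oxidase (Ex 573/Em 610); AC50 from Hill fits.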
N370S GC mod: N370S glucocerebrosidase modulation, Gaucher chaperone candidate | Potency, µM (highest dose often 59.4 µM), without a hit: at the highest dose activity change, negative = inhibition, actives largely listed as inhibitors | hit rate 0.092% among 330,000 | AID 2101 | P04062 | N370S GC spleen homogenate, 4MU-glucoside fluorescence;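 note: potency is the fitted concentration of half-maximal effect; 0% = full enzyme activity and -100% = no enzyme basal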
GAA inhib: blocks human lysosomal alpha-glucosidase; purified human GAA, 4-MU-alpha-glucoside fluorescence; hit rate 0.005% among 200,000; P10253; Potency, µM (titrated, usually from 76.9 µM), inactives show at the highest dose activity change, negative = inhibition, actives largely listed as inhibitors;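 note: potency is the fitted concentration of half-maximal effect; plate controls were uninhibited enzyme wells for no effect and no-enzyme background for full effect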
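Read-out is 4-methylumbelliferone fluorescence (Ex 365/Em 440 nm) after NaOH/glycine stop at pH 10. Enzyme 4 nM, substrate 400 uM, pH 5.0 citrate buffer, 20 min room temperature; AC50 from Hill-equation concentration-response.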
aGal spleen mod: inhibitors or activators of human alpha-galactosidase in spleen homogenate; human spleen homogenate, 4MU-alpha-Gal fluorescence, 40 min; Potency, µM (doses to about 80 µM), without a hit: top-dose activity change, negative = inhibition, hits mostly inhibitors; hit rate 0.008% among 240,000;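 note: potency is the fitted concentration of half-maximal effect; 0% = enzyme with vehicle and -100% = no enzyme basal signal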
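Fluorogenic readout (Ex 365/Em 440 nm) of 4-methylumbelliferone released from 1 mM 4-MU-alpha-galactoside by spleen homogenate, 40 min at 37C, pH 5.0. Data normalized to no-enzyme and enzyme controls; Hill-equation AC50 from compound titrations.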
GLA inh pH 4.5: alpha-galactosidase A (human) inhibition, pH 4.5 | 230,000 tested, under 10 active | purified enzyme, 4-MU-alpha-Gal fluorescence, pH 4.5 | AID 1467 | P06280 | activity change, negative = inhibition, % at 105 µM;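 note: 0% = full activity with enzyme and -100% = basal without enzyme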
Target sequence (P06280 whole entry, looked up): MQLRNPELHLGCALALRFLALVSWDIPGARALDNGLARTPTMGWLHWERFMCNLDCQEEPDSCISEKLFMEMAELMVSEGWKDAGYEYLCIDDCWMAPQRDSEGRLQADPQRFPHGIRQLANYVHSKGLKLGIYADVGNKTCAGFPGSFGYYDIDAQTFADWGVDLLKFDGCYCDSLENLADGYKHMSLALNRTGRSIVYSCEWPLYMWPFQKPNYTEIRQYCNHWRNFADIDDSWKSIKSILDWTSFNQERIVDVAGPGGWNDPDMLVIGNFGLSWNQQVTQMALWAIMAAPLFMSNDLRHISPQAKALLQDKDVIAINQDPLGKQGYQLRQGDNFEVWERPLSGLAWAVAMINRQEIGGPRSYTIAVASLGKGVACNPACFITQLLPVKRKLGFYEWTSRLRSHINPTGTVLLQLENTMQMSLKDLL
GAA spleen mod: inhibits or activates alpha-glucosidase in human spleen homogenate; P10253; hit rate 0.006% among 240,000; human spleen homogenate, 4-MU-alpha-glucoside fluorescence; Potency, µM (series often up to 79.9 µM), for inactives: at the top dose activity change, negative = inhibition, usual class: inhibitors;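 note: potency is the fitted concentration of half-maximal effect; 0% = enzyme with vehicle and -100% = no enzyme basal signal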
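Enzyme source: human spleen homogenate, 1 ug/well. Buffer 50 mM citric acid/K phosphate pH 5.0, 0.01% Tween-20. 4-MU-alpha-glucoside 1 mM; 37 C x 40 min; NaOH/glycine stop; fluorescence.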
Starred values were filed as active, the others as inactive; ? = inconclusive; . = no result shown; ! = a repeat was not active; [ ] = another dose, or the depositor's remark. In the library only some 0.43% were active in any assay of this set; here they are far more common. Calls come from the whole dose curve; as a rule, active = well fitted curve in the direction sought with a large enough effect; inconclusive = small, poorly fitted or top-dose-only effect, or another doubt; inactive = no such curve, though single readings can be large; an effect the other way counts as inactive or inconclusive.

SMILES	GAA glycogen	N370S GC mod	GAA inhib	aGal spleen mod	GLA inh pH 4.5	GAA spleen mod
CC(C)N=c1scc(-c2ccco2)n1/N=C/c1ccc(O)c(O)c1	7.1µM*	-14%	-13%	-9%	-6	-2%
Fc1ccc(/C=N/Nc2nccnc2Cl)cc1	-2%[76.3 µM]	-14%	.	.	.	.
COc1ccc(C2=Nn3c(nnc3-c3cccc(OC)c3)SC2)cc1	.	5%	.	7%	.	-2%
O=C(O)[C@H]1[C@H]2C[C@H]3c4[nH]c5ccccc5c4CCN3C[C@@H]2CC[C@@H]1O	.	-11%	.	0%	1	-4%
CCOc1cc(CNc2ccc(N3CCOCC3)cc2)cc(Br)c1OCC	-2%	-7%	-6%	-8%	-8	-3%
CCOC(=O)CC(=O)CSc1nc2ccc(C)cc2cc1C#N	-4%	22µM*	?	5%	-7	-2%
CCOC(=O)CC(=O)CSc1nc(CC)c(C)cc1C#N	-5%	10%	.	7%	11	-8%
CC(C)C(C(=O)O)N1C(=O)/C(=C/c2ccc(Br)cc2)SC1=S (configuration not stated)	.	-7%	.	5%	.	-1%
COc1cc(/C=N/Nc2ccc(Cl)c(C(=O)O)c2)ccc1OC(=O)c1ccccc1F	5.6µM*	-3%	.	.	.	.
O=C(CN1CC(=O)Oc2ccccc21)OCC(=O)c1cccc(Br)c1	8.8µM*	-18%	5%	12%	2	-3%
N#C/C(=C\c1ccc(O)c(O)c1)C(=O)N1CCCC1	2.8µM*	-27%	-3%	-19%	-13	-21%
Cc1ccc(C(C(=O)NC(C)(C)C)N(Cc2ccco2)C(=O)Cn2nnc(-c3cccs3)n2)cc1 (configuration not stated)	6%	4%	-4%	10%	-2	4%
Cc1ccccc1C(=O)NNc1ccc(-c2csnn2)cc1	16µM*	-26%	-2%	1%	-2	6%
Nc1ccccc1C(=O)Nc1cccc(C(=O)O)c1	-7%	7%	5%	2%	-4	10%
O=C(O)c1ccc(CN2C(=O)CSC2=S)cc1	18µM*	2%	-4%	-13%	8	-7%
COc1cccc(/C=N/Nc2ccc(S(=O)(=O)O)cc2)c1O	7.9µM*	-4%	5%	-3%	6	1%
C=CCn1c(-c2cc(-c3ccccc3)sc2N)n[nH]c1=S	22µM*	2%	-1%	9%	-3	1%
O=C1c2ccccc2C(=O)N1OCc1cccc(Cl)c1	6%	3%	-6%	4%	12	-4%
C[C@@H]1C[C@](C)(C(=O)c2ccco2)C=C1c1ccco1	.	-6%	.	4%	-4	5%
CC(C)C(=O)SCCCCCCC(=O)Nc1nc(-c2ccccc2)cs1	.	-12%	.	-19%	.	-6%
O=c1c(-c2ccc(O)cc2)coc2cc(O)cc(O)c12	-3%	16µM*!	.	7%	-8	-7%
Oc1ccc(NC(=S)Nc2ccc(F)cc2)cc1	11µM*	-18%	.	.	.	.
CCOc1ccccc1CNC(=O)c1ccc(Cn2c(=O)c3cccn3c3cccnc32)cc1	11%[76.3 µM]	.	.	.	.	.
Cc1ccc(O)c(-c2cc3ccccc3[nH]2)c1	32µM*	19%	?	22%	?	6%
O=C1Nc2ccccc2/C1=N\N=C\c1ccc(O)c(O)c1	6.3µM*	-1%	-14%	2%	0	-14%
SMILES	GAA glycogen	N370S GC mod	GAA inhib	aGal spleen mod	GLA inh pH 4.5	GAA spleen mod
Oc1ccc(Br)cc1-c1nc2cnccn2c1NC1CCCC1	16µM*	5%	0%	-16%	-11	-5%
CC1=C(C(=O)O)N2C(=O)C(NC(=O)C(N)c3ccccc3)C2SC1 (configuration not stated)	.	-3%	.	-1%	5	-11%
CCN1C(=O)[C@H]2[C@H]3[C@H](O)[C@H](O)C/C(=N/OC[C@@H](C)[C@H](OCc4ccccc4)C(C)C)[C@@H]3CC[C@@H]2C1=O	.	11%[12.8 µM]	.	-3%[17.5 µM]	.	-4%[17.4 µM]
COc1ccc(O)c(/C=N/c2sc(C)c(C)c2C#N)c1	14µM*	4%	-8%	-3%	8	-8%
CCc1cc2c(Nc3ccccc3O)nc(C)nc2s1	-18%[15.3 µM]	-4%	.	.	.	.
COC(=O)c1ccc(NC(=S)Nc2ccc(O)cc2)cc1	7.9µM*	-16%	4%	3%	-8	7%
CCn1c(C)c(/C=N/Nc2nc3ccccc3s2)c2ccccc21	25µM*	-16%	1%	0%	5	-10%
FC(F)(F)c1cccc(NC(=S)NCc2ccccn2)c1	-3%	7%	4%	0%	-1	4%
CCc1ccc(S(=O)(=O)N(C(=O)Oc2ccccc2)c2ccc3oc(C)c(C(=O)OC)c3c2)cc1	2%[76.3 µM]	.	.	.	.	.

High-throughput results (PubChem BioAssay)
